# From PubChem BioAssay (NCATS)
# Results filed as inconclusive are left out. Calls of active or inactive are those of the source. Calls come from the whole dose curve; as a rule, active = well fitted cell-killing curve with a large enough effect; inconclusive = small, poorly fitted or top-dose-only effect, or effect the other way; inactive = no such curve, though single readings can be large or run the other way.
# Test: Quantitative highthroughput screen to assess conditional lethalithy of SEM cells grown in RPMI1640 with unreated serum (RPMI+s) (AID 1963883); note: nearly all actives have a fitted effect of over 35% in size
# Details: SEM B-ALL cells, CellTiter-Glo viability, 48 h; series mostly up to 45.8 µM; viability: at the top concentration
# Source text: Assay Provider: Jason Cantor Ph.D.
# Department of Biochemistry
# University of Wisconsin-Madison, Madison, WI, USA
# Chemical screening studies have identified drug sensitivities across hundreds of cancer cell lines but most putative therapeutics fail to translate. Discovery and development of drug candidates in models that more accurately reflect nutrient levels in human blood is a major challenge. Here we performed high-throughput screens in conventional versus Human Plasma-Like Medium (HPLM) to identify compounds that were "missed" when screening using the artificial culture condition. Sets of conditional anticancer compounds spanned phases of clinical development and included non-oncology drugs were assessed. […] We also traced conditional phenotypes for several chemotherapeutics to availability of HPLM-specific metabolites and confirmed others for compounds whose reported targets are encoded by nonessential genes. Our findings establish generalizable strategies for exploiting conditional lethality in HPLM to reveal therapeutic candidates and mechanisms of action in cancer cells.
# Described herein are the results of each viability screens against three cell lines: NOMO1 (an acute myeloid leukemia cell line); P12-Ichikawa (a T-cell acute lymphoblastic leukemia); and SEM (a B-cell ALL). Each assay was screened using 3 different cell culture media: homemade human plasma-Like medium with 10% dialyzed fetal bovine serum (HPLM+ds); RPMI1640 with 10% untreated FBS and 5mM glucose (RPMI+s); and RPMI1640 with 10% dialyzed fetal bovine serum and 5 mM glucose (RPMI+ds).
# PROTOCOL TABLE (as described by Inglese J, Shamu CE and Guy RK. 2007)
# SEQUENCE No. (e.g., 1, 2, 3, etc.); […] (e.g., Cells, Incubation, Reagent, etc.); VALUE and DESCRIPTION.
# 1; Cells; 5 uL; white, solid bottom 1536-well Greiner assay plate.
# 2; Compounds; 23 nL; Kalypsis pin tool (Wako USA) equipped with a 1536-well pin head to transfer to the assay plates.
# 3; Incubation; 48 hours; 37C incubation.
# 4; Reagent; 3 uL; CellTiter Glo (Promega).
# 5; Incubation; 5 min, room temperature
# 6; Detection; Luminescence, Viewlux PerkinElmer.
# NOTES (numbers refer to Sequence numbers above)
# 1. Briefly, 5 ul of cell reagent was dispensed using a Multidrop Combi Dispenser. The NOMO1 and SEM cells were plated at 500 cells/well and the P12-Ichikawa line at 1000 cells/well.
# 2. After seeding the cells, 23 nL of MIPE 4.1 library compounds (in DMSO) were added to each plate using a Kalypsys 1536 Pintool dispenser. Bortezomib at final concentration of […] and DMSO were added to each plate as positive and negative controls respectively. For each screen, MIPE 4.1 compounds were added over an eleven-point concentration range […] in 3-fold dilutions.
# 3. Each plate was covered with a stainless steel gasketed lid to prevent evaporation and incubated for 48 hour at 37C, 95% relative humidity, and 5% CO2.
# 4-5. Three microliter CellTilter-GloTM luminescent substrate mix (Promega) reagent was added to the assay plate and incubated at room temperature for 5 min.
# 6. The luminescence signal was measured using a ViewLux (PerkinElmer) multiplate reader with a 2 second exposure time per plate. Data for each compound were normalized as percent viability such that measurements for DMSO and the empty well controls in each plate were defined as 100% and 0%, respectively.
# Potency is the fitted concentration of half-maximal effect.
SMILES,viability,Potency
CN1c2ccccc2C(=O)N2CCc3c([nH]c4ccccc34)C21 (stereo not given),94.9% (inactive),–
O=C(Nc1cc(C(F)(F)F)cc(C(F)(F)F)c1)c1cc(Cl)ccc1O,–,2960 nM (active)
CNC(=O)c1ccc(C)c(-n2c(C)cc(OCc3ccc(F)cc3F)c(Br)c2=O)c1,87.3% (inactive),–
NC(=O)c1ccc(I)c([N+](=O)[O-])c1,87.2% (inactive),–
COc1cc2ncn(-c3cc(OCc4ccccc4C(F)(F)F)c(C(N)=O)s3)c2cc1OC,–,2090 nM (active)
CC(C)OC(=O)[C@H](C)N[P@](=O)(OC[C@H]1O[C@@H](n2ccc(=O)[nH]c2=O)[C@](C)(F)[C@H]1O)Oc1ccccc1,–,6620 nM (active)
CCCS(=O)(=O)Nc1ccc(F)c(C(=O)c2c[nH]c3ncc(Cl)cc23)c1F,–,11800 nM (active)
c1cc(-c2sc(-c3ccncc3)c(-c3ccncc3)c2-c2ccncc2)ccn1,–,2350 nM (active)
CC(C)(CO)[C@@H](O)C(=O)NCCC(=O)O,95.6% (inactive),–
CCc1nc(N)nc(N)c1-c1ccc(Cl)cc1,93.5% (inactive),–
COc1cc(Oc2ccnc3cc(OC)c(OC)cc23)ccc1NC(=O)NC(C)c1nccs1 (stereo not given),–,33200 nM (active)
CCCCCCCCCCCCCC(=O)N[C@H](CO)[C@H](O)c1ccc([N+](=O)[O-])cc1,–,743 nM (active)
NC(=O)N1c2ccccc2CC(=O)c2ccccc21,101% (inactive),–
O=C(Nc1cn[nH]c1-c1nc2ccc(CN3CCOCC3)cc2[nH]1)NC1CC1,–,41.8 nM (active)
COc1cc(Cl)cn2c(-c3cccc(NC4CNC4)n3)cnc12,71.6% (inactive),–
COc1cc(C)c(Sc2cnc(NC(=O)c3ccc(CNC(C)C(C)C)cc3)s2)cc1C(=O)N1CCN(C(C)=O)CC1 (stereo not given),–,5260 nM (active)
Cn1cnc(-c2cc3nccc(Oc4ccc(NC(=S)NC(=O)Cc5ccccc5)cc4F)c3s2)c1,–,1180 nM (active)
Cc1[nH]nc2ccc(-c3cncc(OC[C@@H](N)Cc4ccccc4)c3)cc12,–,2090 nM (active)
Cc1c(-c2ccnn2C)cc(C(=O)NCc2ccc(S(C)(=O)=O)cn2)c(=O)n1-c1cccc(C(F)(F)F)c1,94.5% (inactive),–
Cc1ccc(C(=O)Nc2ccc(S(=O)(=O)O)c3cc(S(=O)(=O)O)cc(S(=O)(=O)O)c23)cc1NC(=O)c1cccc(NC(=O)Nc2cccc(C(=O)Nc3cc(C(=O)Nc4ccc(S(=O)(=O)O)c5cc(S(=O)(=O)O)cc(S(=O)(=O)O)c45)ccc3C)c2)c1,–,4690 nM (active)

SMILES,viability,Potency
CC=C1NC(=O)[C@H]2CSSCCC=C[C@H](CC(=O)N[C@H](C(C)C)C(=O)N2)OC(=O)[C@H](C(C)C)NC1=O,–,29.6 nM (active)
CNC(=O)c1ccc2c(C(=Nc3cccc(CN(C)C)c3)c3ccccc3)c(O)[nH]c2c1,–,935 nM (active)
CN(C)CCCN=c1c2ccccc2n(C)c2[nH]c(=O)n(C)c(=O)c12,–,10500 nM (active)
COc1ccc(C2CNC(=O)C2)cc1OC1CCCC1 (stereo not given),98.5% (inactive),–
O=C(Nc1nnc(-c2ccco2)o1)c1cc(-c2ccccc2)nc2ccccc12,–,4690 nM (active)
O=C(O)Cc1cccc(OCCCN(Cc2cccc(C(F)(F)F)c2Cl)CC(c2ccccc2)c2ccccc2)c1,104% (inactive),–
COc1ccc(-c2cc(=O)c3c(O)cc(O[C@@H]4O[C@H](CO[C@@H]5O[C@@H](C)[C@H](O)[C@@H](O)[C@@H]5O)[C@@H](O)[C@H](O)[C@@H]4O)cc3o2)cc1O,94.6% (inactive),–
C[C@@H]1COCCN1c1cc(C2(S(C)(=N)=O)CC2)nc(-c2ccnc3[nH]ccc23)n1 (stereo not given in full),–,1170 nM (active)
NC1=N[C@@]2(c3cc(NC(=O)c4ccc(F)cn4)ccc3F)COC[C@@H]2CS1,–,11800 nM (active)
CC(C)(C)c1nc(-c2cccc(NS(=O)(=O)c3c(F)cccc3F)c2F)c(-c2ccnc(N)n2)s1,–,2640 nM (active)
CC(C)(C(=O)NCC(F)(F)C(F)(F)F)C(=O)N[C@@H]1C(=O)Nc2ccccc2-c2ccccc21,–,16600 nM (active)
COc1ccc(-c2ccc3ncc4c(c3c2)n(-c2ccc(N3CCNCC3)c(C(F)(F)F)c2)c(=O)n4C)cn1,–,20.9 nM (active)
NCCCC(N)(C(=O)O)C(F)F (stereo not given),108% (inactive),–
CC(NCCc1ccc(O)cc1)C(O)c1ccc(O)cc1 (stereo not given),99.2% (inactive),–
CCCCCN(CCC12CC3CC(CC(C3)C1)C2)C(=O)NCCCc1ccncc1,97.5% (inactive),–
CCOC(=O)[C@H](CCc1ccccc1)N[C@@H](C)C(=O)N1[C@@H](C(=O)O)C[C@H]2CCC[C@@H]21,–,20900 nM (active)
NS(=O)(=O)c1cccc2c1C(=O)c1cccc(O)c1C2=O,–,1480 nM (active)
C#Cc1cccc(Nc2ncnc3cc(OCCOC)c(OCCO)cc23)c1,–,20900 nM (active)
CC1(C)C(=O)N(CCN2CCC(C(=O)c3ccc(F)cc3)CC2)c2ccccc21,82.7% (inactive),–
O=C(Nc1ccc([N+](=O)[O-])cc1Cl)c1cc(Cl)ccc1O,–,1180 nM (active)
